# Source: PubChem BioAssay (several laboratories)
# Shown are actives, neighbours in structure and some others; about 6.6% of the full set was active somewhere.
# Mdm2 MdmX PPI: inhibitors of human Mdm2/MdmX interaction | SaOS-2 split-luciferase Mdm2/MdmX complementation, luminescence | O15151+Q00987 | inhibition, % at 8 µM | 330,000 compounds, 3% hits | AID 485346;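 active = inhibition of at least 50% at 8 µM in the primary screen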
# Target sequence (O15151 whole entry, looked up): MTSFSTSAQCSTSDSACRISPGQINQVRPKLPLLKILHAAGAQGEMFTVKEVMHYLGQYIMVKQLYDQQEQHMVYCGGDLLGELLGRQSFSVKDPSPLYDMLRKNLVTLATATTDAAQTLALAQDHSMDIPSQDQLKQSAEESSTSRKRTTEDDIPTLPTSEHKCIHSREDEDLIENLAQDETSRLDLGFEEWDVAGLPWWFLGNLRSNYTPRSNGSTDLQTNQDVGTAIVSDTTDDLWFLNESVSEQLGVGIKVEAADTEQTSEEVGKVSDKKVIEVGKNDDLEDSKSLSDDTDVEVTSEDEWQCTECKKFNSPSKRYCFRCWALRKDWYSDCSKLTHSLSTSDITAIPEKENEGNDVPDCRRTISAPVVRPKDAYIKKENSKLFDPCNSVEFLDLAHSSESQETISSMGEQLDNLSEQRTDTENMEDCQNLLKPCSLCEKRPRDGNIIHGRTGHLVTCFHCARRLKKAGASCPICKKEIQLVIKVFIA
# Target sequence (Q00987 whole entry, looked up): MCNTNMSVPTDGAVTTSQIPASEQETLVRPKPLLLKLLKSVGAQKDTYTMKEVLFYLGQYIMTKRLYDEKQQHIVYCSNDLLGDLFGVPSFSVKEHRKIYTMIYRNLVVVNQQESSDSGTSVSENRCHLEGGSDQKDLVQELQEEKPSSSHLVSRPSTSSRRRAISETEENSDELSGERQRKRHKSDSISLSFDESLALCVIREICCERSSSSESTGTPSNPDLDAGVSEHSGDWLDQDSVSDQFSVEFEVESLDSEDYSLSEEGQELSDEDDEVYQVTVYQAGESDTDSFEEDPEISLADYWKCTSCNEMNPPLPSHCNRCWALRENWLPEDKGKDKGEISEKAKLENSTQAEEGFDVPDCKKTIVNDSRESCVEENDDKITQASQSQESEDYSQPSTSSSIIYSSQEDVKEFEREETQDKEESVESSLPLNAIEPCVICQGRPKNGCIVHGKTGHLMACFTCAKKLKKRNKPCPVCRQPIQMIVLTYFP
# Beta apoptosis: beta cell apoptosis inhibition. 300,000 compounds, 0.8% hits. AID 435005. protection from apoptosis, % (no concentration beside the values). INS-1E cytokine-induced death, ATP luminescence, 48 h; percent of positive-control rescue, neutral wells zero;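 active = Every replicate reaches about 75%, or at least half do and their mean reaches it too, limit read from the data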;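 also: 0% = cytokine-treated negative control wells and 100% = positive control rescue; higher means more ATP so stronger rescue from cytokine killing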
# MPTP inh: inhibitors of mitochondrial permeability transition pore; AID 602449; isolated mouse mitochondria, Ca2+ swelling absorbance, 30 min; 360,000 compounds, 1.4% hits; inhibition, % at 10 µM;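 active = inhibition of 50% or more, scaled per plate between neutral and stimulator controls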;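 also: 0% = DMSO wells given calcium and 100% = 1 mM EGTA wells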
# Gli-Sufu block: antagonists of Gli-Sufu signaling; Sufu-KO-LIGHT fibroblasts, Gli luciferase reporter luminescence; inhibition, % at 5 µM; 340,000 compounds, 0.74% hits; AID 588413;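 active = inhibition above about 55%, limit read from the data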;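 also: 0% = DMSO-treated cells and 100% = wells with medium but no cells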
# GRIN3A LBD mod: modulates the human NR3A ligand-binding domain. NR3A LBD differential scanning fluorimetry, Tm shift; 0% = protein alone, 100% = glycine-bound protein. Tm shift relative to glycine control, % at 25 µM. AID 1259313. 340,000 compounds, 2.5% hits;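 active = melting temperature shift of at least 10% of the positive control shift, at one fixed dose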
# CSC inhib: blocks cancer stem cells. AID 2717. cancer stem cell-like cells viability, luminescence. 300,000 compounds, 1.1% hits. inhibition, % at 7.5 µM; in the data active = inhibition above about 75%; tested in HMLE shEcad cells
# Gli-Sufu confirm: Gli-SUFU antagonism confirmation, single concentration; shares compounds with Gli-Sufu block; Sufu-KO-LIGHT cells, Gli luciferase reporter, luminescence; inhibition, % at 5 µM; 2,500 compounds, 40% hits;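 active = mean inhibition at 5 µM reaching about 45%, limit read from the data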;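 also: plate controls were DMSO-treated cells for no effect and wells lacking cells for full effect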
# Gli cytotox: cytotoxicity counter-screen for Gli-SUFU antagonists; shares compounds with Gli-Sufu block; Sufu-KO-LIGHT cells cytotoxicity, ATP luminescence; cytotoxicity, % at 5 µM; 2,500 compounds, 32% hits;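 active = mean cytotoxicity at 5 µM above about 25%, limit read from the data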;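 also: cells exposed to compound overnight for roughly 16 to 18 hours; plate controls were DMSO wells with cells for no effect and medium without cells for full effect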
# Wnt3a cs: Wnt3a reporter inhibition counter-screen. shares compounds with Gli-Sufu block. Wnt-LIGHT cells, Wnt3a-driven luciferase reporter, luminescence. inhibition, % at 6.25 µM. 2,500 compounds, 20% hits;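 active = mean inhibition above about 25%, limit read from the data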
# * = called active by the depositor; · = no result given.
SMILES,Mdm2 MdmX PPI,Beta apoptosis,MPTP inh,Gli-Sufu block,GRIN3A LBD mod,CSC inhib,Gli-Sufu confirm,Gli cytotox,Wnt3a cs
C#CCOc1ccc(C2C3=C(COC3=O)Nc3cc4c(cc32)OCO4)cc1OC (centres undefined),·,·,1,-19,0,·,·,·,·
O=C(CCl)Nc1cccc(Oc2cnccn2)c1,33,-6,-2,6,0,14,·,·,·
COC(=O)c1sc(NC(C)=O)c(C(=O)OC)c1C,5,-1,14,-6,-1,-8,·,·,·
O=S(=O)(c1cccc(Cl)c1)N1CN(CC2CCCO2)c2nc3ccccc3nc21 (centres undefined),-3,3,-1,11,-10,-14,·,·,·
Cc1ccc(C(NC(=O)N2CCOCC2)C(Cl)Cl)cc1F (centres undefined),4,-9,0,-6,1,-16,·,·,·
O=C(Cc1ccc(S(=O)(=O)N2CCOCC2)s1)NCC(=O)Nc1ccccc1Br,8,0,0,-10,-3,6,·,·,·
O=C(N/N=C/c1ccccn1)c1[nH]c2ccc([N+](=O)[O-])cc2c1-c1ccccc1,21,13,15,56*,1,51,22,17,-69
COc1ccc(-c2nc(CS(=O)CC(=O)NCCN3CCCCC3C)c(C)o2)cc1OC (centres undefined),-15,-2,0,-7,1,2,·,·,·
CCOc1ccc(C(=O)c2ccccc2C(=O)O)cc1OCC,2,-7,-3,-2,-1,-19,·,·,·
COc1cc(C2c3cc4c(cc3OC(NNC(N)=O)C2C)OCO4)cc(OC)c1OC (centres undefined),·,·,0,56*,0,·,55*,62*,8
COC(C[C@@H]1O[C@H]1C(=O)[C@@H](C)OCc1ccccc1)OC,-2,-10,0,-3,-3,-6,·,·,·
OC(c1cccc(Cl)c1)c1nc(-c2ccc(Cl)cc2)cs1 (centres undefined),·,·,4,·,·,·,·,·,·
Cc1cc(=O)n2nc(N3CCCC(C(=O)NCc4ccccc4C)C3)sc2n1 (centres undefined),7,-1,0,3,0,5,·,·,·
Cc1cc(C)nc(NS(=O)(=O)c2ccc(NC(=O)C(C)C)cc2)n1,-5,-4,0,17,0,-4,·,·,·
COc1ccc(N2CCN(S(=O)(=O)c3ccc(OC)c(C(=O)N4CCCC4)c3)CC2)cc1,18,13,2,70*,0,1,10,16,-23
O=C(NC12CC3CC(CC(C3)C1)C2)c1ccc(-c2ccc(Cl)cc2)o1,-18,14,41,-67,-14,13,·,·,·
N#Cc1c(NC(=O)c2cccc(S(=O)(=O)Nc3ccc(C(=O)O)cc3)c2)sc2c1CCCC2,-1,-2,2,-16,-4,16,·,·,·
C(#Cc1ccccc1)C[N+]1(CC#Cc2ccccc2)CCCCC1,20,·,-1,81*,-2,2,79*,38*,24
CCOCCCNC(=O)c1ccc2c(c1)ncn2-c1ccccc1OC,18,-4,1,61*,-1,-5,11,11,-35
CN1CCN(C(CNC(=O)C(=O)Nc2ccc3c(c2)OCO3)c2ccc(F)cc2)CC1 (centres undefined),22,·,2,54,-5,-6,20,9,-11
COc1ccc2[nH]c3c(c2c1)CCN1C(=O)N([C@@H](C)C(=O)NC2CCN(Cc4ccccc4)CC2)C(=O)[C@]31C,35,·,0,6,-2,-2,·,·,·
COCCNC(=O)C1(C)CCN(C(=O)c2cc(-c3ccccc3)cs2)C1 (centres undefined),·,·,-1,·,·,·,·,·,·
O=C(CSCCc1ccccn1)Nc1ccc(Br)cn1,6,-4,0,-4,0,7,·,·,·
COc1cc(C(=O)NC2CCN(C)CC2)ccc1Nc1ncc2c(n1)N(Cc1ccccc1)CCC(=O)N2C,·,·,0,91*,1,·,89*,20,-101
